Measurements taken from PubChem BioAssay (NCI).
Compounds without any hit were thinned out: in the full panel of roughly 83,000, 20% have a hit.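 The endpoint reported here, percent growth, reads 100 for growth as untreated, 0 for no net growth and -100 for all cells dead.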 Values without a mark were called inactive. Calls of active or inactive are those of the source.

System: NCI-H226 lung
Assay: NCI-60 one-dose screen, 48 h (100 = growth as untreated, 0 = no growth, -100 = all killed)
Settings: 10 µM unless noted
Procedure: Growth inhibition of the NCI-H226 human Non-Small Cell Lung tumor cell line is measured as a screen for anti-cancer activity. Cells are grown in 96 well plates and exposed to the test compound for 48 hours. Compounds are tested at a single concentration, which is 10^-5 M for most compounds. The reported endpoint is percent growth (GI% or GIPRCNT), where numbers from 0 - 100% represent growth inhibition, and numbers from -100% - 0 represent cell death. For example, a value of 40 represents 60% growth inhibition. A value of 0 means no net growth occurred over the course of the experiment. A value of -40 indicates 40% of cells at the beginning of the experiment died by the end of the experiment. A value of -100 means all cells are dead at the end of the experiment.
NCI-60 Human Tumor Cell Lines Screen was performed using the standard one-dose NCI protocol, which is described in more detail at https://dtp.cancer.gov/discovery_development/nci-60/default.htm.
Compounds with GIPRCNT values below 10 were considered active. Activity score was based on GIPRCNT using the following formula: […]
Score is 0 for GIPRCNT values of 100 or above, 50 for GIPRCNT values of 0, and 100 for GIPRCNT values of -100.

Structure (SMILES)	growth
CC/C=C1/C(=O)C=C[C@@H]1C/C=C\CCCC(=O)OC	88.1%
CCCCCCCCCCCCCCCCCCOc1ccccc1CC(=O)OCC[N+]1(C)CCOCC1	49.8%
CCOC(=O)c1c2c(n3c1NCC3)-c1ccccc1C2=O	99.6%
CCOC(=O)Nc1nc2ccc(SCC(C)C)cc2s1	46.6%
COc1ccc(NC(=O)c2cccc(C3CCc4c(cc(OC)c(OC)c4OC)O3)c2)cc1 (stereo not given)	47.5%
CC[C@@H](c1ccc2cc(OC)ccc2c1)C(C)(C)C(=O)F	103%
O=[N+]([O-])/C(=C\c1ccco1)c1ccccc1Cl	90.3%
O=C(Nc1cccc(NC(=O)C2CCCCC2)c1)c1ccccn1	106%
FC(F)(F)c1[nH]ncc1-c1nc2c(N3CCCCC3)cc3[nH]ncc3c2c2c1CCCC2	2.93% (active)
CCCCCCCC/C=C\CCCCCCCCOc1ccccc1CC(=O)NCC[N+]1(C)CCCCC1	67.1%
C#CCn1cnc2c(Nc3cccc(NC(=O)CCl)c3)ncnc21	51.4%
COc1ccc(C2=CN3CC=CCC3CC2=O)cc1 (stereo not given)	99.9%
COc1ccc(-c2ccc(=O)oc2C#Cc2cc(OC)c(OC)c(OC)c2)cc1O	51.7%
Cc1ccc(-c2csc(NC(=O)N3CCN(c4cc5c(cc4F)c(=O)c(C(=O)O)cn5C4CC4)CC3)n2)cc1	14.5%
CCOC(=O)/C=C/c1c(C)[nH]c(=O)[nH]c1=O	98.6%
CC(=O)c1c(Nc2ccc(F)c(F)c2F)[nH]c2c(F)cc(F)cc2c1=O	-15.6% (active)
CCCCCCCCn1ccc2cc(NC(=O)Cn3cc(CN4CCN(CC)CC4)nn3)ccc21	98.3%
Cn1c(=O)c2c(c3ccccc31)OC(N)=C(C#N)C21C(=O)c2ccccc2C1=O	81%
CN1CCN(c2ccc3c(c2)nc(NNC(=O)c2cnccn2)c2cccn23)CC1	38%
COc1cc2c(c(OC)c1OC)C(=O)CC(c1cccc(NC(=O)c3ccccc3Br)c1)O2 (stereo not given)	84.8%

Structure (SMILES)	growth
C=C1C(=O)O[C@H]2[C@H]1CC/C(COC(=O)c1cc3cc(F)ccc3[nH]1)=C\CC[C@@]1(C)O[C@@H]21	-41.3% (active)
NC(=S)N/N=C/c1cn(-c2ccccc2)nc1-c1cc2ccccc2oc1=O	81.3%
Nc1c(C(=O)Nc2ccccn2)sc2nc3c(cc12)C(O)CCC3 (stereo not given)	57.7%
CC(C)=CC(=O)N[C@@H]1CC2CCC3C(CC[C@@]4(C)C3CC[C@@H]4C(C)N(C)C)[C@@]2(C)C[C@@H]1O (stereo not given in full)	89.1%
CC1=NN(c2ccc(Cl)cc2)CC1(C)N=O (stereo not given)	76.9%
C=CCN=C(N)SCCCCCCSC(N)=NCC=C	97.1%
CCCCCn1sc(=O)n(Cc2ccc(CNC(=O)OCc3ccc4c(Cl)cc(Cl)c(O)c4n3)cc2)c1=O	65.8%
O=C1Nc2ccccc2C2c3cccn3-c3ccccc3N12 (stereo not given)	89.5%
Cc1cccc(-n2c(C)nc3ccc(N4CCCNC4=O)cc3c2=O)c1	96.5%
N=c1sc(Cc2cc(Cl)ccc2Cl)cn1CC(=O)c1ccccc1	66.3%
COc1cc(C(=O)/C=C/c2c(-c3cccs3)nc3ccccn23)cc(OC)c1OC	24.8%
CC(C)c1ccc(-n2c(=S)[nH]c3sc4c(c3c2=O)CCC(=O)C4)cc1	84.9%
COc1ccc2c(c1)c(-c1cc(-c3cn(C)c4ccc(OC)cc34)on1)cn2C	88%
COC(=O)c1c2c(n3ccc(C)cc13)C(=O)c1ccccc1C2=O	62.1%
Cc1ccc(O)c(NC(=O)c2ccc(CNc3ccnc(C(F)(F)F)c3)cc2)c1	74%
S=c1[nH]c2cc(Cl)ccc2o1	104%
O=C(O)c1cn(C2CC2)c2cc(N3CCN(C(=O)N/N=C/c4ccccc4)CC3)c(F)cc2c1=O	88%
O=C1NC(=Nc2ccc(O)cc2)S/C1=C\c1cccs1	57.4%
Cc1c2ccccc2nc2c1ccc1cccnc12	96.5%
Clc1ccc(-c2cn3ccsc3n2)c(Cl)c1Cl	84.6%
